High-throughput results: PubChem BioAssay, Broad Institute
NOMO-1 viab: NOMO-1 AML cell viability reduction, primary screen, STK33 inhibitor project, CellTiter-Glo luminescence | AID 2330, 2010 | 37,000 compounds, 7.5% hits | NOMO-1 AML viability, 72 h | inhibition, % (test concentration not listed); in the data active = inhibition above about 80%; inconclusive = no clear call, values can overlap the other calls
ROS inducer: ROS inducers in U2OS cancer cells, primary screen, cell-based, H2DCF-DA fluorescence; U2OS ROS induction; ROS induction (% of piperlongumine), % at 10 µM; 46,000 compounds, 2% hits; AID 624156, 2012; in the data active = ROS induction above about 79%, passing the limit was not always enough; inconclusive = no clear call, values can overlap the other calls;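 note: 0% = DMSO vehicle median and 100% = reference compound median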
YB-1 expression: inhibitors of YB-1 gene expression, primary screen, cell-based, fluorescence; delta delta Cp (YB-1 minus CDIP) (concentration not given with the values); 30,000 compounds, 0.37% hits; U2OS, qRT-PCR YB-1 vs CDIP delta delta Cp, 16 h; active compounds read high; zero = DMSO, each unit about twofold; AID 434959, 2010;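 active = delta delta Cp rounded down to an integer at or above 3, about 3 SD of DMSO wells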;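 note: higher means less YB-1 transcript or more CDIP transcript relative to DMSO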
PD-1 reversal: activators reversing PD-1 mediated T-cell inhibition, primary screen, luminescence, primary human CD4 T cells, PD-L1 beads; activation, % (test concentration not listed); CellTiter-Glo 96 h; AID 2316, 2010; 29,000 tested, under 10 active; call rule not given here;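 note: 0% = median vehicle wells and 100% = positive control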
MITF inhib: inhibitors of MITF, primary screen, MITF inhibitor project, cell-based, luminescence. TRPM1 promoter luciferase, 24 h. inhibition, % (test concentration not listed). 37,000 compounds, 0.28% hits; in the data active = inhibition above about 85%; inconclusive = no clear call, values can overlap the other calls; inactive = below about 68%;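 note: human melanocyte line stably carrying TRPM1 promoter luciferase reporter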
Starred values were filed as active, the others as inactive; u = inconclusive; x = no result given. This is one part of a sample in which hits are shown more often than they occur.

SMILES | NOMO-1 viab | ROS inducer | YB-1 expression | PD-1 reversal | MITF inhib
COc1ccc(CN(C)C[C@@H]2OCCCC[C@@H](C)Oc3ccc(NC(=O)c4ccccc4)cc3C(=O)N([C@H](C)CO)C[C@@H]2C)cc1 | 37.7 | 146.6* | -0.163 | -1.7 | 0.7
COc1ccc(NC(=O)Nc2cccc3c2O[C@H](CN(C)S(C)(=O)=O)[C@H](C)CN([C@@H](C)CO)C3=O)cc1 | -13.4 | -6.5 | -0.311 | -0.7 | -3.6
Cc1ccc(-c2cc(C(F)F)n3ncc(C(=O)NCCCN4CCOCC4)c3n2)cc1 | 4.9 | 137.1* | x | -6.1 | 10.8
Cc1onc(-c2ccccc2Cl)c1C(=O)NCCc1ccc(S(N)(=O)=O)cc1 | -4.5 | x | x | x | -14.8
Cc1ccc(S(=O)(=O)Nc2cccc3c2O[C@@H](CN(C)Cc2ccc(C(F)(F)F)cc2)[C@@H](C)CN([C@H](C)CO)C3=O)cc1 | 90.0* | 10.3 | 0.0417 | -3.6 | 21.8
O=C(CCNc1ccc(Oc2ccccc2)cc1)c1ccco1 | 131.2* | 49.0 | x | -7.1 | 38.2
Cc1ccc2nc(-c3cccc(NC(=O)C4CCCCC4)c3)oc2c1 | x | 13.2 | x | x | x
COC(=O)c1c(C)oc2ccc(OC(=O)c3ccc(OC)cc3)cc12 | x | 22.6 | x | x | x
COc1ccc(S(=O)(=O)N(C)C[C@@H]2OCCCC[C@@H](C)Oc3ccc(NC(=O)NC4CCCCC4)cc3C(=O)N([C@H](C)CO)C[C@@H]2C)cc1 | 11.7 | 140.5* | -0.0028 | 0.1 | 8.1
CCCN1C(=O)C(O)(CC(=O)c2ccc(OC)c([N+](=O)[O-])c2)c2ccccc21 (configuration not stated) | 117.9* | x | x | x | 6.7
O=C(O)[C@H]1O[C@@H](Oc2cc(O)c3c(=O)c(-c4ccc(O)cc4)coc3c2)[C@H](O)[C@@H](O)[C@@H]1O | 107.6* | -4.3 | -0.84 | 0.1 | 0.1
C[C@H]1CN([C@@H](C)CO)C(=O)c2cccc(NC(=O)c3ccc(-c4nccs4)cc3)c2O[C@H]1CN(C)Cc1ccccc1 | 36.5 | 7.6 | -0.49 | x | -14.7
C[C@@H]1CN([C@@H](C)CO)C(=O)c2cc(NC(=O)CCC(F)(F)F)ccc2O[C@H]1CN(C)Cc1ccc(Cl)c(Cl)c1 | 43.0 | 17.8 | 0.0775 | 0.6 | -8.6
C[C@H]1CN([C@@H](C)CO)C(=O)Cc2cc(NC(=O)CCN3CCOCC3)ccc2O[C@H]1CN(C)Cc1ccc(C(=O)Nc2ccccc2N)cc1 | 131.7* | -12.2 | -0.594 | -3.3 | -12.0
CCOC(=O)c1c(CN2CCCCC2)n(-c2ccccc2)c2cc(Br)c(OC)cc12 | 39.8 | 120.9* | 0.219 | -1.4 | 2.9
O=C(/C=C/c1ccccc1)CC(=O)/C=C/c1ccccc1 | 57.8 | 13.8 | -0.159 | 0.3 | -9.7
CC(C)NC(=O)N(C)C[C@@H]1Oc2c(NC(=O)C3CCOCC3)cccc2C(=O)N([C@H](C)CO)C[C@@H]1C | 8.4 | -12.5 | -0.162 | 1.7 | 5.7
COc1ccc(NC(=O)N(C)C[C@H]2Oc3c(NC(=O)C4CC4)cccc3C(=O)N([C@@H](C)CO)C[C@H]2C)cc1 | 3.4 | -11.6 | -0.331 | 0.1 | -4.1
C=C(C)C(=O)OC1CC(CO)CCC/C(CO)=C\C2OC(=O)C(=C)C21 (configuration not stated) | x | 22.5 | 0.203 | x | x
COc1ccc2c(c1)O[C@@H]1COc3cc(OC)c(OC)cc3[C@@H]1C2=O | 52.4 | 0.0 | -0.215 | x | 109.5*
COc1ccc(NC(=O)NCc2ccc(C(=O)O)cc2)c(OC)c1 | 7.8 | -10.6 | x | 3.4 | -9.2
COc1ccc(S(=O)(=O)N(C)C[C@H]2OCCCC[C@@H](C)Oc3ccc(NC(=O)NC4CCCCC4)cc3C(=O)N([C@H](C)CO)C[C@@H]2C)cc1 | 24.4 | 34.2 | 0.511 | 2.5 | 12.7
CC(C)C[C@@H](/C=C/S(C)(=O)=O)NC(=O)[C@H](CC(C)C)NC(=O)[C@H](CC(C)C)NC(=O)OCc1ccccc1 | 97.6* | 5.1 | -0.439 | -52.5 | 75.4
CC(=O)Nc1ccccc1SCC(=O)Nc1ccc(C)cc1 | 34.0 | -10.2 | x | -6.0 | 2.6
COc1ccc(-c2cc(-c3cccs3)nc(SC(C(=O)O)c3ccccc3)c2C#N)cc1 (configuration not stated) | 91.9* | 148.8* | x | -5.7 | 29.8
SMILES | NOMO-1 viab | ROS inducer | YB-1 expression | PD-1 reversal | MITF inhib
COc1ccc(C(=O)CC2(O)C(=O)N(Cc3ccc(Cl)c(Cl)c3)c3ccccc32)cc1OC (configuration not stated) | 43.4 | 6.5 | x | 0.8 | 16.7
Cc1ccc(S(=O)(=O)N(C)C[C@@H]2OCCCC[C@@H](C)Oc3ccc(NS(=O)(=O)c4ccc(Cl)cc4)cc3C(=O)N([C@H](C)CO)C[C@@H]2C)cc1 | 52.2 | 110.7* | -0.681 | -0.5 | 53.7
COc1ccc(S(=O)(=O)N(C)C[C@@H]2Oc3ccc(NC(=O)Nc4ccc(C(F)(F)F)cc4)cc3CC(=O)N([C@H](C)CO)C[C@@H]2C)cc1 | 114.7* | 0.2 | -0.0891 | -1.8 | 30.9
C[C@@H]1CN([C@@H](C)CO)C(=O)c2cc(NC(=O)Cc3cn(C)c4ccccc34)ccc2O[C@@H]1CN(C)Cc1ccc(Cl)c(Cl)c1 | 92.1* | 27.4 | 1.03 | -3.9 | 39.7
O=C(CSc1nnc(-c2ccc(Cl)cc2)n1-c1ccc(F)cc1)N1CCOCC1 | 10.4 | 11.1 | x | 3.1 | -11.3
Cc1ccc(C(=O)Cn2c3c(sc2=N)CCCC3)cc1 | 41.0 | 25.5 | 0.0908 | x | 88.2*
C/C=C(/C)C(=O)O[C@H]1C=C(CO)C(=O)[C@H](OC(=O)/C(C)=C/CO)[C@H]1C(C)C | 122.3* | 87.0* | 0.0916 | -36.6 | 106.2*
CCC(C)NC(=O)Nc1ccc(Br)cc1F (configuration not stated) | x | 10.1 | x | x | x
O=C(CC1Sc2ncnn2C1=O)Nc1ccc(Cl)cc1 (configuration not stated) | 107.0* | x | x | x | 0.5
C=CCNC(=O)[C@H]1[C@@H]2C(=O)O[C@@H](c3ccccc3)[C@@H](c3ccccc3)N2[C@@H](c2ccc(OCCO)cc2)[C@]12C(=O)Nc1ccc(C#CC3(O)CCCCCC3)cc12 | x | 49.0 | -0.491 | x | x
C[C@H]1CN([C@@H](C)CO)C(=O)c2cc(NC(=O)Nc3ccc(C(F)(F)F)cc3)ccc2O[C@H]1CN(C)CC1CCCCC1 | 105.1* | 30.5 | 0.342 | -10.3 | 9.3
C[C@H]1CN([C@@H](C)CO)C(=O)c2cc(NC(=O)C3CCCCC3)ccc2O[C@@H]1CN(C)Cc1ccc(-c2ccccc2)cc1 | 100.2* | u | -0.237 | -3.7 | 13.3
O=C1N(CCS(=O)(=O)c2ccccc2)Cc2ccccc2[C@@H]2OC(c3ccc(OCCCO)cc3)=N[C@]12CCS(=O)(=O)c1ccccc1 | x | 95.6* | 0.408 | x | x
COc1ccc(OC(C)C(=O)Nc2cc(OC)cc(OC)c2)cc1 (configuration not stated) | 35.6 | 15.5 | x | 0.9 | -5.4
C[C@H]1CN([C@@H](C)CO)C(=O)c2cccc(NC(=O)Nc3ccc(C(F)(F)F)cc3)c2O[C@H]1CN(C)Cc1ccc(C(F)(F)F)cc1 | 113.8* | 2.0 | -0.163 | -6.1 | 30.3
Cc1ccc(Cn2nnc3c(=O)n(CC(N)=O)cnc32)cc1 | x | 4.3 | x | x | x
COC(=O)COc1c(Br)cc(C2C3=C(CCCC3=O)NC3=C2C(=O)CCC3)cc1OC | 3.3 | 3.7 | x | 4.0 | -8.8
COc1ccc(CN(C)C[C@H]2OCCCC[C@@H](C)Oc3ccc(NC(=O)Nc4ccc(F)cc4)cc3C(=O)N([C@H](C)CO)C[C@@H]2C)cc1 | 42.8 | 34.7 | 0.0112 | -1.7 | -7.9
COc1ccc(NC(=O)Nc2ccc3c(c2)CC(=O)N([C@H](C)CO)C[C@@H](C)[C@H](CN(C)Cc2ccc(C(F)(F)F)cc2)O3)cc1 | 112.7* | 10.8 | -0.18 | x | 4.9
Cc1nnc(-c2ccccc2)c(=O)n1/N=C/c1ccc2c(c1)OCO2 | x | 5.2 | x | x | x
Cc1cc(OCc2noc(CSc3ccc(C(F)(F)F)cn3)n2)cc(C)c1Cl | x | 6.8 | x | x | x
C[C@@H]1CCCCO[C@H](CN(C)C(=O)CCCN(C)C)[C@@H](C)CN([C@H](C)CO)C(=O)c2cc(NC(=O)CCCN(C)C)ccc2O1 | -1.2 | -6.6 | -0.319 | -1.1 | -3.6
COc1ccc(S(=O)(=O)Nc2ccc3c(c2)CC(=O)N([C@@H](C)CO)C[C@@H](C)[C@@H](CN(C)C(=O)Nc2ccc4c(c2)OCO4)O3)cc1 | 4.9 | 80.5* | -0.0394 | 1.5 | -2.9
